Assay outcomes deposited in PubChem by The Scripps Research Institute Molecular Screening Center.
ABHD5-PLIN5 inh: ABHD5-PLIN5 interaction inhibitors, primary screen, cell lysate, split luciferase complementation, luminescence; AID 602281, 2012; 0.78% of 360,000 active; inhibition, % at 4 µM; Split G. princeps luciferase complementation, 4 h;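 active = inhibition above the mean inhibition across every tested compound plus 3 SD, cut at about 22% in these data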;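 note: 0% = DMSO only wells and the 100% control is not disclosed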
Target sequence (Q00G26 whole entry, looked up): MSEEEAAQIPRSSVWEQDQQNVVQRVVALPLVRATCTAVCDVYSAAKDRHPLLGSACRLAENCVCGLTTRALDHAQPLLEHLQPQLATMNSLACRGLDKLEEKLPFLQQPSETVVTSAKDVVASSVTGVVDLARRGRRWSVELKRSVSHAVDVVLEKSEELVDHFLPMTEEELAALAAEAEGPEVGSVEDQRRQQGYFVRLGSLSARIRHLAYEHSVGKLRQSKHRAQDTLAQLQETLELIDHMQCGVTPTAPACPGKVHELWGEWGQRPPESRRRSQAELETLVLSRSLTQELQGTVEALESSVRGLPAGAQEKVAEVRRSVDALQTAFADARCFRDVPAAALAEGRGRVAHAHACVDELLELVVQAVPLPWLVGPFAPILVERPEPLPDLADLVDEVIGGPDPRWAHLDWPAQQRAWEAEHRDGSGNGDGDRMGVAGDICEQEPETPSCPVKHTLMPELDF
Target sequence (Q8WTS1 whole entry, looked up): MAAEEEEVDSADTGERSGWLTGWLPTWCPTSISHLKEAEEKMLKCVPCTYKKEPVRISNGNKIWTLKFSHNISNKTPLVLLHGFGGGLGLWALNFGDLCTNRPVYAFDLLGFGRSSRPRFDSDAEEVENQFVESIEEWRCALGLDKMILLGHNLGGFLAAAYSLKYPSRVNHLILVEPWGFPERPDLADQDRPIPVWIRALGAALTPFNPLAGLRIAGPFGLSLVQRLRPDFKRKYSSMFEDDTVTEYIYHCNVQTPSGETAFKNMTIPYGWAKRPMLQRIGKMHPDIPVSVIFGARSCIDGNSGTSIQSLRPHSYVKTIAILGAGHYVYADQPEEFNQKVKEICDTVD
NOD2 RIPK2 PPI: NOD2-RIPK2 binding disruptors in cells, primary screen, fluorescence, CHO cells, BLA complementation; Receptor-interacting serine/threonine-protein kinase 2 (Homo sapiens), O43353; CCF4 ratio; inhibition, % at 4.98 µM; 0.38% of 360,000 active; AID 624267, 2012; in the data active = inhibition above about 21%;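 note: 0% = vehicle only and 100% = reference blocker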
rCAG binder: binders of r(CAG) RNA repeats, primary screen, biochemical, fluorescence; inhibition, % at 3 µM; AID 651821, 2012; r(CAG) RNA repeat, TO-PRO-1 dye displacement fluorescence; 1.3% of 370,000 active;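 active = inhibition above the plate cutoff, the mean of all test compounds on that plate plus 3 SD, cut at about 35% in these data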;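 note: 0% = DMSO alone and 100% = 100 µM mitoxantrone as full dye displacement; higher means more dye released from RNA so lower well fluorescence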
TLR4 MyD88 comp: inhibitors of TLR4-MyD88 association in cells, primary screen, cell-based, HeLa CL3-4, BLA complementation, FRET ratio. Toll-like receptor 4 (Homo sapiens) + Myeloid differentiation primary response protein …. HeLa CL3-4 TLR4/MyD88 BLA complementation. inhibition, % at 8.4 µM. 0.18% of 200,000 active. AID 861, 2007; in the data active = inhibition above about 25%;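 note: 0% = vehicle and 100% = reference inhibitor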
PRMT1 FP inh: PRMT1 methyltransferase inhibitors, primary screen, biochemical, fluorescence polarization; Protein arginine N-methyltransferase 1 (Homo sapiens), Q99873; recombinant PRMT1, activity-based probe fluorescence polarization; inhibition, % at 2.79 µM; 1.3% of 370,000 active; AID 652257, 2013;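 active = inhibition above about 21% made by adding two undisclosed values, limit read from the data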
TLR9-MyD88 inh: inhibitors of TLR9-MyD88 association in cells, primary screen, cell-based, CHO, BLA complementation, fluorescence | Toll-like receptor 9 (Homo sapiens) + Myeloid differentiation primary response protein … | CCF4 FRET ratio | inhibition, % at 4.98 µM | 0.21% of 340,000 active;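 active = inhibition above the mean over all tested compounds plus 3 SD, cut at about 21% in these data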;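 note: 0% = DMSO only wells and 100% = clavulanate BLA inhibitor control wells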
rCAG binder conf: small molecules binding CAG repeat RNA – biochemical, fluorescence, confirmation; inhibition, % at 3 µM; AID 652065, 2013; r(CAG) RNA repeat, TO-PRO-1 dye displacement fluorescence; 70% of 4,300 active; shares compounds with rCAG binder;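 active = inhibition above a per-plate cutoff, the mean inhibition of sample wells plus 3 SD, cut at about 35% in these data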;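 note: loss of TO-PRO-1 fluorescence as compound displaces dye from 1x1 AA loop RNA; 0% = DMSO only wells and 100% = 100 µM mitoxantrone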
DNA CAG counter: displacement of TO-PRO-1 from CAG DNA duplex, counter-screen for rCAG RNA repeat binder project, biochemical, fluorescence, TO-PRO-1 dye, d(CAG) DNA oligo. inhibition, % at 3 µM. shares compounds with rCAG binder. AID 652068, 2013. d(CAG) DNA oligo TO-PRO-1 dye displacement. 94% of 4,300 active;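 active = inhibition above its plate's cutoff, the mean test-well inhibition plus 3 SD, cut at about 4.8% in these data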;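 note: 0% = DNA dye mix with DMSO and 100% = 100 µM mitoxantrone; hits displace the dye from DNA and so lower well fluorescence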
Active calls of the source: *. Only some compounds are listed: those with a hit (about 3.3% of all), similar ones and a draw of the others.

What do the screens show for `O=S(=O)(Nc1nc(CN2CCOCC2)nc2sc3c(c12)CCCC3)c1cc(F)ccc1F`?
ABHD5-PLIN5 inh: -6; NOD2 RIPK2 PPI: -7; rCAG binder: 50*; TLR4 MyD88 comp: -2; PRMT1 FP inh: 2; TLR9-MyD88 inh: -1; rCAG binder conf: 38*; DNA CAG counter: 9.6*

How did O=C(O)c1cc(-c2ccco2)nn1-c1cccc(Cl)c1 do in these assays?
ABHD5-PLIN5 inh: 6; NOD2 RIPK2 PPI: 10; rCAG binder: 25; TLR4 MyD88 comp: -3; PRMT1 FP inh: 20; TLR9-MyD88 inh: -4

Results for C[C@@H]1O[C@@H](n2c3ccc(Cl)cc3c3ccc4c5cc(Cl)ccc5[nH]c4c32)[C@H](O)[C@H](O)[C@H]1O ?
rCAG binder: 62*; PRMT1 FP inh: 2; rCAG binder conf: 60*; DNA CAG counter: 42*

Results for CC(C)c1ccc(NC(=O)CSc2nc3ccsc3c(=O)n2CCC(=O)O)cc1 ?
ABHD5-PLIN5 inh: 14; NOD2 RIPK2 PPI: -5; rCAG binder: 36*; PRMT1 FP inh: 3; TLR9-MyD88 inh: -20; rCAG binder conf: 32; DNA CAG counter: 7.8*

How did O=C(Cc1c(F)cccc1Cl)Nc1ccccc1-c1ccccc1 do in these assays?
ABHD5-PLIN5 inh: 9; NOD2 RIPK2 PPI: 11; rCAG binder: -5; PRMT1 FP inh: 2; TLR9-MyD88 inh: -1

Results for CCOc1ccccc1CNC(=O)C1CCCN(c2nnc(C)c3c(C)n(-c4ccccc4)nc23)C1 (centres undefined) ?
ABHD5-PLIN5 inh: 16; NOD2 RIPK2 PPI: -3; rCAG binder: -9; PRMT1 FP inh: -10; TLR9-MyD88 inh: -3

Results for CCOc1ccc(-n2c(SCC(=O)Nc3ccc(S(=O)(=O)Nc4nccs4)cc3)nnc2-c2ccc(C(C)(C)C)cc2)cc1 ?
rCAG binder: 60*; PRMT1 FP inh: 4; rCAG binder conf: 55*; DNA CAG counter: 25*

What do the screens show for `O=C(N/N=C/C(Cl)=C/c1ccc([N+](=O)[O-])cc1)C(=O)Nc1ccccc1C(=O)O`?
ABHD5-PLIN5 inh: 6; NOD2 RIPK2 PPI: -3; rCAG binder: 52*; PRMT1 FP inh: 7; TLR9-MyD88 inh: -4; rCAG binder conf: 46*; DNA CAG counter: 19*

How did Cc1ccc(S(=O)(=O)Nc2ccc3c(c2)C(=O)c2ccccc2-3)cc1 do in these assays?
ABHD5-PLIN5 inh: -3; NOD2 RIPK2 PPI: -12; rCAG binder: 37*; PRMT1 FP inh: -6; rCAG binder conf: 31; DNA CAG counter: 7.0*

What do the screens show for `COCCCn1c(=O)/c(=C\c2cccc(OC)c2OC)s/c1=C(/C#N)C(=O)Nc1ccc(C(=O)O)cc1`?
ABHD5-PLIN5 inh: -9; NOD2 RIPK2 PPI: -6; rCAG binder: 52*; PRMT1 FP inh: 10; TLR9-MyD88 inh: -5; rCAG binder conf: 73*; DNA CAG counter: 34*

How did Cc1ccc(S(=O)(=O)Nc2ccc3cn[nH]c3c2)cc1 do in these assays?
ABHD5-PLIN5 inh: 0; NOD2 RIPK2 PPI: -5; rCAG binder: 47*; PRMT1 FP inh: 1; TLR9-MyD88 inh: 4; rCAG binder conf: 3; DNA CAG counter: 1

How did Cc1ccc(NC(=O)CSc2ncc(S(=O)(=O)c3ccccc3)c(=O)[nH]2)cc1C do in these assays?
ABHD5-PLIN5 inh: 8; NOD2 RIPK2 PPI: -7; rCAG binder: 49*; TLR4 MyD88 comp: 0; PRMT1 FP inh: 1; TLR9-MyD88 inh: 2; rCAG binder conf: 43*; DNA CAG counter: 11*

What do the screens show for `CCn1cc(C(=O)NCc2ccc(C)o2)c2cc(OC)c(OC)cc2c1=O`?
ABHD5-PLIN5 inh: 7; NOD2 RIPK2 PPI: 4; rCAG binder: 1; TLR4 MyD88 comp: -2; PRMT1 FP inh: 13; TLR9-MyD88 inh: -4

Results for COc1ccc(NCc2nnc(SCC(=O)c3ccc(OC)cc3)o2)cc1 ?
ABHD5-PLIN5 inh: 10; NOD2 RIPK2 PPI: -5; rCAG binder: 10; TLR4 MyD88 comp: 1; PRMT1 FP inh: 7; TLR9-MyD88 inh: -11

Results for C[C@@H]1CN(C(=O)OC(C)(C)C)CCN1c1ccc(N2CCN(Cc3ccccc3)[C@@H](C)C2)c(C#N)c1 ?
rCAG binder: 6; PRMT1 FP inh: 3

How did COc1cc(/C=C2\CC/C(=C\c3ccc(OCCO)c(OC)c3)C2=O)ccc1OCCO do in these assays?
ABHD5-PLIN5 inh: 22; NOD2 RIPK2 PPI: -14; rCAG binder: -3; TLR4 MyD88 comp: 18; PRMT1 FP inh: -8; TLR9-MyD88 inh: 13

How did COc1ccc(Br)c2oc(S)cc(=O)c12 do in these assays?
ABHD5-PLIN5 inh: -4; NOD2 RIPK2 PPI: 0; rCAG binder: 41*; TLR4 MyD88 comp: -16; PRMT1 FP inh: 5; TLR9-MyD88 inh: 1; rCAG binder conf: 25; DNA CAG counter: 7.6*

What do the screens show for `CC(C)[C@@H](C)/C=C/[C@@H](C)[C@H]1CC[C@@H]2[C@]1(C)CCC1[C@]23C=C[C@]2(C[C@@H](O)CC[C@]12C)N(c1ccc(F)cn1)O3` (some centres undefined)?
rCAG binder: 1; PRMT1 FP inh: 9

Results for Cc1cc(-c2ccc(Cl)cc2Cl)c(C#N)c(=O)[nH]1 ?
ABHD5-PLIN5 inh: 0; NOD2 RIPK2 PPI: -1; rCAG binder: 3; PRMT1 FP inh: 4; TLR9-MyD88 inh: 2

How did O=C(O)COc1ccccc1/C=C1\SC(=O)N(Cc2ccc(F)cc2)C1=O do in these assays?
ABHD5-PLIN5 inh: -1; NOD2 RIPK2 PPI: 9; rCAG binder: 37*; TLR4 MyD88 comp: 11; PRMT1 FP inh: 2; TLR9-MyD88 inh: -5; rCAG binder conf: 39*; DNA CAG counter: 5.0*
